Assay results taken from PubChem BioAssay AID652054 (National Center for Advancing Translational Sciences (NCATS), 2013).
About 9,100 (2.5%) of roughly 360,000 compounds were called active. Another 4% or so got no clear call; they are omitted. The sample as a whole holds a higher share of actives than the screen did. Unmarked numbers belong to inactive results. Rule as the data show it: active = max response below about -50%; inconclusive = no clear call, values can overlap the other calls; inactive = above that.

What follows are compounds tested against D(3) dopamine receptor (Homo sapiens) (UniProt P35462) (assay: qHTS of D3 Dopamine Receptor Antagonist: qHTS). Settings: D3R cells, DiscoveRx beta-arrestin luminescence, antagonist mode; active compounds read low.
Procedure, shortened: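 Cells plated overnight at 1500 cells/well, then exposed to library compounds with dopamine controls for 90 minutes at 37 degrees C. DiscoveRx reagent added for 30–60 minutes at room temperature; luminescence read, quantitative HTS format.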
% is scaled to controls: 0 for no effect and ±100 for the full control effect.

D(3) dopamine receptor (Homo sapiens), sequence (P35462 whole entry, looked up): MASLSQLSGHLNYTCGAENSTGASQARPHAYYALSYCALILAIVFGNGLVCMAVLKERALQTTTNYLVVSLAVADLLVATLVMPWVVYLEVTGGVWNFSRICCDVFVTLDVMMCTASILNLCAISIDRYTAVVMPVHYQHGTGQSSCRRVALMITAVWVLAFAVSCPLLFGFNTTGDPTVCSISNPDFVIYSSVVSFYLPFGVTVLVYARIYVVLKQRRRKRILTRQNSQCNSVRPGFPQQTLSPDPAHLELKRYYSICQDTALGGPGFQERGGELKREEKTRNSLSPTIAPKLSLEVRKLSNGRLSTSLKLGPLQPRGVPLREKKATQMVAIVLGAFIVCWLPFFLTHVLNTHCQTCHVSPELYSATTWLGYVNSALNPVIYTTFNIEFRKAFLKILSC

Compound	max response, negative = inhibition
CN(Cc1ccc(C(F)(F)F)cc1)C(=O)[C@H]1O[C@@H](n2cnc3c(N)ncnc32)[C@H](O)[C@@H]1O	14.2%
COc1ccc(-c2csc(Nc3cccc(C)n3)n2)cc1OC	42.5%
CC(=O)NC(c1ccccc1)c1nc(-c2ccccc2C)cs1 (stereo not drawn)	-13.7%
CCn1c(=S)[nH]c2sc3c(c2c1=O)CCCCC3	-15.3%
FC(F)(F)c1cccc(-c2nc3ccccc3n2C(c2ccccc2)c2nc3ccccc3[nH]2)c1 (stereo not drawn)	7.98%
CC1(C)Cc2ccccc2-c2nc(CN3CCOCC3)[nH]c(=O)c21	8.19%
CNC(=O)C[C@H]1C(=O)N(Cc2ccccc2)C[C@@H]1CSC	-17.4%
Cc1ccc(Sc2ccc(NC(=O)c3ccc(F)cc3)cc2C#N)cc1	0%
OC[C@@H]1CN(C2CCCC2)C[C@H](n2cnc3c(NC4CCC4)ncnc32)O1	-7.86%
COc1ccc(OCCCCN2CCC(C)CC2)cc1	-66.8% (active)
O=C(Nc1cc(F)ccc1F)c1ccc2c(=O)n3c(nc2c1)CCC3	8.55%
COc1ccc(C(CNC(=O)c2cccc(S(=O)(=O)Nc3ccccc3Cl)c2)N2CCOCC2)cc1 (stereo not drawn)	22.5%
Nc1ncnc2c1ncn2[C@@H]1O[C@H](C(=O)N2CCSC2)[C@@H](O)[C@H]1O	-26.3%
Cc1ccc(F)c(S(=O)(=O)NC(=O)C2(C)CCN2C(=O)c2ccco2)c1 (stereo not drawn)	0%
CCOC(=O)C1=CC[C@@H](c2ccccc2)N(S(=O)(=O)c2ccc(C)cc2)[C@H]1c1cccc(OC)c1	11.2%
CN(CC#CCC(c1ccccc1)c1ccccc1)C(C)(C)C	-61.6% (active)
C[C@H](NC(=O)[C@@H]1CCCN1C(=O)[C@@H]1CCCN1C(=O)c1ccccc1)c1ccccc1	-14.2%
CCOC(=O)C1CCN(C(=O)/C=C/c2cc(OC)c(OC)c(OC)c2)CC1	0.0271%
CCC(C(=O)NC1CCCC1)N(C(=O)Cn1nnc(-c2ccc(C)o2)n1)c1ccc(OC)c(OC)c1 (stereo not drawn)	8.45%
Cc1nnc(OCC(=O)NCCC2=CCCCC2)c2ccccc12	-80.1% (active)
COc1cc(CCN=Cc2ccccc2O)c([N+](=O)[O-])cc1OC	2.41%
CC(=O)NC(c1cccc(F)c1)c1nc(-c2cccc(F)c2)cs1 (stereo not drawn)	2.77%

Compound	max response, negative = inhibition
Cc1ccc(-c2nc(CS(=O)CC(=O)NC3CCCC3)c(C)o2)cc1 (stereo not drawn)	12.9%
O=C(O)c1ccc(NS(=O)(=O)c2cccc3nsnc23)cc1	-88.2% (active)
C#CCOCCOCCOCCNc1nc(N2CCN(C(=O)[C@H](C(C)C)n3cc(CCO)nn3)CC2)nc(N2CCN(C(=O)[C@H](C(C)C)n3cc(CCO)nn3)CC2)n1	8.41%
COc1ccc(NC(=O)N(C)C[C@@H]2OCc3cn(nn3)CCCC(=O)N([C@H](C)CO)C[C@H]2C)c(OC)c1	-1.72%
CCCS(=O)(=O)NC(=O)C1(C)CCCN(C(=O)c2ccnc(Cl)c2)C1 (stereo not drawn)	-5.74%
CC(=O)c1ccc(OCC(O)CN2CCN(S(=O)(=O)c3cccc(Br)c3)CC2)cc1 (stereo not drawn)	22%
Cc1cc2oc(C(=O)Nc3c(C)n(C)n(-c4ccccc4)c3=O)c(C)c2cc1Cl	-21.8%
O=C(NCc1ccc(F)cc1F)[C@@H]1CCCN1C(=O)[C@@H]1CCCN1C(=O)c1cccc(Cl)c1	-16.8%
O=C(c1ccco1)N1CCN(Cc2cccc(C(F)(F)F)c2)CC1	19.4%
Cc1cc(C)nc(N(C#N)CC(=O)Nc2ccccc2)n1	-15.5%
CC(C)C(c1nnnn1Cc1ccccc1)N1CCC(C(N)=O)CC1 (stereo not drawn)	14.4%
COc1ccc(CN2C(=O)C(CC(=O)NCCN3CCOCC3)CC(C(=O)N(C(C)C)C(C)C)=C2C)cc1 (stereo not drawn)	10.3%
Nc1c(C(=O)c2cccs2)sc2nsc(SCCN3CCCCC3)c12	-51.8% (active)
CN(Cc1ccccc1)C(=O)[C@@H]1CCCN1C(=O)[C@@H]1CCCN1C(=O)c1c(F)cccc1F	-11.2%
CCC1CCCCN1C(=S)Nc1ccc(C(C)=O)cc1 (stereo not drawn)	4%
Cc1sc2ncnc(SCC(=O)NC3CCS(=O)(=O)C3)c2c1C (stereo not drawn)	-20.5%
CCOc1ccc(NS(=O)(=O)c2ccc(C(=O)NCC(c3ccccc3OC)N3CCCC3)cc2)cc1 (stereo not drawn)	-13.6%
O=C(NCCNc1ccc([N+](=O)[O-])cc1)c1cccc2c(Br)cccc12	-58.2% (active)
O=C(Cc1ccccc1)N/N=C/c1ccc(Cl)cc1Cl	-15.7%
Cc1cc(=O)[nH]c(SCC(N)=O)c1C#N	-50.3% (active)
O=C(COC(=O)/C=C/c1ccc(Cl)cc1)NC1CCS(=O)(=O)C1 (stereo not drawn)	-20.8%
C[C@@H]1CN([C@@H](C)CO)C(=O)c2c(c3ccccc3n2C)-c2ccccc2CO[C@H]1CN(C)C(=O)C1CC1	5.32%

Compound	max response, negative = inhibition
CCOc1ccccc1-c1nc(CN2CCC(C(=O)N3CCOCC3)CC2)c(C)o1	-15.7%
COc1ccc(OCC(=O)N2CCN(C(=O)c3cccs3)CC2)cc1	5.1%
CCCCN(C)C(=O)C1CCN(Cc2ccccn2)CC1	-26.1%
COc1ccc2sc(-c3ccccc3OC)c(-c3ccc(OCCN4CCCC4)cc3)c2c1	-83.2% (active)
CC(=O)c1nn(-c2ccccc2)c(=Nc2ccccc2)cc1C	18.5%
Cc1cccc(N2C(=O)N3[C@H](c4ccc(F)cc4)[C@@H]4C(=O)N(C5CCCCC5)C(=O)[C@@H]4[C@]3(Cc3ccccc3)C2=O)c1	-58.6% (active)
COCCN1C(=O)N[C@@H](CCc2ccccc2)[C@H](C(C)=O)[C@H]1C	2.91%
CCc1nc2c(OCc3ccc(C(=O)OC)cc3)cccn2c1N(C)C(=O)C(C)C	-12.4%
Cc1cc(Br)cn2c(Cc3ccsc3)c(-c3ccc(C#N)cc3)nc12	3.93%
O=C(N/N=C/c1cc(Br)c(O)c([N+](=O)[O-])c1)C(O)(c1ccccc1)c1ccccc1	-10.9%
CC(C)C[C@H]1CN([C@@H](Cc2ccccc2)CN2CCC[C@@H]2CN2C(=O)C(=O)NC[C@@H]2Cc2ccc(O)cc2)C(=O)C(=O)N1CCc1ccccc1	7.71%
Cc1sc2nc(-c3ccccc3F)oc(=O)c2c1C	0%
Cc1cc(C)c(C#N)c(SCC(=O)Nc2ccccc2)n1	-13.9%
CN(C)CCNC(=O)c1ccc(-c2cn3c(-c4ccc(Oc5ccccc5)cc4)cnc3cn2)cc1	-27.6%
O=C(CSc1cccc[n+]1[O-])c1ccc(Cl)cc1	-3.66%
OC(c1ccccc1)(c1ccccc1)C1CCN(CCCOc2ccccc2)CC1	-8.6%
COc1ccccc1C(CNC(=O)c1cccc(S(=O)(=O)Nc2ccc(F)cc2)c1)N(C)C (stereo not drawn)	-23.9%
COc1cccc(-c2nc(CS(=O)(=O)CC(=O)NCCc3ccc(OC)c(OC)c3)c(C)o2)c1	1.08%
CC(C)c1cc(Cn2c3ccccc3c(=O)n2C(C)Cn2cc(C3CC3)nn2)on1 (stereo not drawn)	0.832%
CCN(CC)S(=O)(=O)c1cc([N+](=O)[O-])ccc1NNC(=O)Nc1ccccc1	-56.2% (active)
O=C(Nc1ccc(S(=O)(=O)N2CCc3ccccc3C2)cc1)c1ccccc1	19.5%
Cc1cccc(C)c1Cn1c(C)c(C(=O)NCc2cccc(Cl)c2)sc1=O	-105% (active)

Compound	max response, negative = inhibition
CCOc1ccccc1OCCCNCc1ccccc1	-58.9% (active)
CN1CCN(CCCCOc2ccccc2-c2ccccc2)CC1	-71% (active)
Clc1ccc(-n2nnnc2CN2CCCCC2)cc1Cl	-19.7%
Cc1ccc(S(=O)(=O)N(CCCN(C)C)Cc2ccc3c(c2)OCO3)cc1	-51.8% (active)
O=C(COC(=O)CCc1c[nH]c2ccccc12)Nc1cccc(Cl)c1	-6.82%
CC1=C/C(=N\OS(=O)(=O)c2ccccc2)C=CC1=O	-80.7% (active)
CCc1cccc(C)c1NC(=O)COC(=O)Cc1ccsc1	-57.7% (active)
C=CCC[C@H](CCCCC)OC(=O)/C=C/[C@H](O)[C@@H](O)C[C@@H](O)CC=C	-8.69%
CN(CC(=O)NC1CCN(Cc2ccccc2)CC1)S(=O)(=O)c1ccc(Cl)s1	-58.6% (active)
CC(NC(=S)Nc1ccccc1)C1COc2ccccc2O1 (stereo not drawn)	1.63%
CN(Cc1ccccc1)C(=O)c1cccc(C(=O)N(C)Cc2ccccc2)c1	-13%
CCNC(=S)Nc1ccc2c(c1)c(=O)n(C)n2Cc1ccc(Cl)cc1	8.41%
COC(=O)c1ccc2nc(-c3ccccc3)c(Cc3ccc(OC)cc3C)n2c1	-9.42%
CCOC(=O)CNC(=O)CSc1nnc(COc2ccc(Cl)cc2)n1CC	-55.4% (active)
CC(C)Oc1cc(F)ccc1-c1cc(C(=O)Nc2ccc(F)cc2)[nH]n1	-13.9%
OC[C@@H]1CN(Cc2ccc(-c3ccccc3)cc2)C[C@H](n2cnc3c(NC4CCCC4)ncnc32)O1	36%
Nc1ncnc2c1ncn2[C@@H]1O[C@H](C(=O)NCC(F)(F)F)[C@@H](O)[C@H]1O	14.5%
CCOC(=O)c1c(S(=O)(=O)Nc2ccc(CN3CCC(C)CC3)cc2)c(C)n(C)c1C	-51% (active)
CC(C)NC(=O)N1Cc2cc(C(=O)NCC(F)(F)F)nc(-c3cccc(-c4cc5ccccc5o4)c3)c2[C@@H]1CCO	18.7%
COc1cc(CNc2ncnc3c2ncn3[C@H]2CN(Cc3cccs3)C[C@@H](CO)O2)cc(OC)c1OC	13%
O=C(N1CCOCC1)N1CCOCC1	-50.3% (active)
CC(C)Cn1cc(-c2cncc3nccn23)cn1	19.7%
